# Screening results from PubChem.
# Hits are enriched below; roughly 11% of the tested compounds scored in any of these assays.
# Luciferase inh – Firefly luciferase inhibition profiling of diverse chemical library using quantitative high-throughput screening | Luciferin 4-monooxygenase (Photinus pyralis), P08659 | purified P. pyralis luciferase, luminescence, biochemical | Potency, µM (top dose mostly 115 µM), usual class: inhibitors | 76,000 compounds, 2.5% hits | AID 1347043, 2019; also: nearly all actives have a fitted effect of over 65% in size
#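 Inhibitors were tested against purified firefly luciferase in a biochemical, low-substrate format (both substrates at 10uM) and luminescence measured with a CCD imager.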
# HEK293 tox – Cytotoxic Profiling in HEK 293 Cell Line of Diverse Libraries Using Quantitative High-Throughput Screening; Potency, µM (doses to about 115 µM), actives largely listed as inhibitors; AID 1345083, 2018; 94,000 compounds, 6.6% hits; HEK 293 viability, ATP luminescence (CellTiter-Glo), 48-72 h; also: nearly all actives have a fitted effect of over 60% in size
#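 CellTiter-Glo luminescence (cellular ATP) was read after 48 or 72 hr of compound exposure at 37 degree Celsius. Cells were HEK 293 plated at 250 cells/well.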
# 3T3 cytotox – Cytotoxic Profiling in NIH 3T3 Cell Line of Diverse Libraries Using Quantitative High-Throughput Screening | Potency, µM (doses to about 96.7 µM), usual class: inhibitors | 94,000 compounds, 4.3% hits | AID 1345082, 2018 | NIH 3T3 viability, CellTiter-Glo ATP luminescence, 48-72 h; also: nearly all actives have a fitted effect of over 55% in size
#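 Cytotoxicity is measured as loss of cellular ATP: NIH 3T3 cells (400/well) are exposed to compound for 48 or 72 hr at 37 °C, then CellTiter-Glo luminescence is imaged after 10 min at room temperature.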
# NPR1 antag – Natriuretic polypeptide receptor (hNpr1) antagonism - Primary qHTS; Atrial natriuretic peptide receptor 1 (Homo sapiens), P16066; HEK293 hNpr1 GloSensor cGMP, ANP-stimulated luminescence; Potency, µM (titrated, usually from 46.3 µM), usual class: inhibitors; 76,000 compounds, 1.6% hits; AID 1347048, 2019; calls by dose curve; also: nearly all actives have a fitted effect of over 60% in size
#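 Compound pre-incubated 30 min at room temperature on GloSensor-loaded HEK293 cells stably carrying hNpr1 and the pGS-40F cGMP biosensor. Stimulation uses hNppA at 0.1 nM final; luminescence is taken at baseline and 20 min post-agonist.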
# Numbers stand for hits; . = inactive; ? = inconclusive; / = no result given. Unless noted, calls follow the shape of the dose curve; as a rule, active = well fitted curve in the direction sought with a large enough effect; inconclusive = small, poorly fitted or top-dose-only effect, or another doubt; inactive = no such curve, though single readings can be large; an effect the other way counts as inactive or inconclusive.
SMILES,Luciferase inh,HEK293 tox,3T3 cytotox,NPR1 antag
COc1ccc(CNC(=O)C2CCCCN2Cc2ccc(-c3ccsc3)cc2)cc1OC (centres undefined),/,39.8µM,?,/
CCOC(=O)[C@H]1C[C@]2(CCCCN(CCO)C2=O)N(C(=O)c2cccc(OC)c2)[C@H]1c1ccco1,/,.,?,/
O=C(C1CCN(Cc2ccccc2-c2ccccc2F)CC1)N1CCN(Cc2ccccc2)CC1,/,35µM,25µM,/
COc1cccc(CN2Cc3nc(-c4cn[nH]c4)ccc3OCC2=O)c1,.,?,35.5µM,.
Cc1cc(Cl)ccc1C(=O)N1Cc2cnn(Cc3ccc(F)cc3)c2C1,.,45µM,?,?
COc1ccc(-c2[nH]nc3ncc(-c4cn[nH]c4)nc23)c(C)c1,.,?,?,.
CCS(=O)(=O)N1CCC2(CCC(=O)N(CC3CC3)CC2)CC1,.,.,.,.
Cc1ccc(CN2CC3(C2)NC(=O)c2ccccc2O3)cc1,.,?,?,.
CCOc1ccc(C(=O)N2CCC[C@H]2c2nc(-c3ccccc3Cl)no2)cc1,?,?,20µM,.
COc1ccc(CCNC(=O)c2ccc3nnc(-c4ccc(OC(F)(F)F)cc4)n3c2)cc1,/,?,.,/
COc1ccc(Nc2ccnc(N3CCN(C(=O)c4ccc(OC)cc4)CC3)n2)cc1,/,25µM,25µM,/
CNC(=O)[C@@H](c1ccc(OC)cc1)N1CCC[C@H]1C(=O)NCC1CCCCC1,.,?,100µM,.
N#Cc1cccc(CN2CCOC[C@H]2c2ncc(-c3ccc(C(F)(F)F)cc3)[nH]2)c1,.,89.1µM,?,?
COCCn1c(=O)c(C(=O)N2CCC(C#N)CC2)nc2cccnc21,/,.,.,/
COc1ccc(NC(=O)N2CCCC2c2nncn2C2CCCC2)c(OC)c1 (centres undefined),.,.,?,.
COc1ccc(C(=O)N2CCC(N3CC(OCC4CC4)C34CCOCC4)CC2)cc1F (centres undefined),/,.,.,/
O=C(NCc1ccc(F)cc1)C1CCCCN1Cc1ccc(-c2ccsc2)cc1 (centres undefined),/,39.8µM,?,/
O=C(NCc1ccccc1Cl)c1cn2cc(-c3ccccc3)sc2n1,/,.,.,/
Cc1cccc(C(=O)N2CC(N(C)Cc3cccnc3)C2)c1,.,.,.,.
O=C1CCN(Cc2cccc(F)c2)CCCC(c2nc(-c3cccnc3)no2)CCN1 (centres undefined),.,79µM,?,.
O=C(Nc1cnc(-c2ccccc2)nc1)c1ccc(F)c(F)c1,.,.,.,.
O=C(Nc1cccc(F)c1)N1Cc2[nH]cnc2C[C@H]1c1nc(-c2ccc(Cl)cc2)no1,40µM,79µM,?,.
CN1C[C@@H](F)[C@@H](OCc2nc3ccc(C(F)(F)F)cc3[nH]2)C1,50µM,.,?,.
O=C(NCC(F)(F)F)c1nc2cccnc2n(Cc2ccccc2)c1=O,/,.,.,/
CC1(CNc2ccccc2)COc2ccc(C(=O)NCCN3CCOCC3)cc2N1 (centres undefined),.,?,.,.
SMILES,Luciferase inh,HEK293 tox,3T3 cytotox,NPR1 antag
CC1(NC(=O)C2CC2)CN(Cc2nc(-c3cccc(N4CCOCC4)c3)cs2)C1,40µM,?,.,.
COCCCNC(=O)N1CCCC(COc2ccccc2C(=O)N2CCCCC2)C1 (centres undefined),.,.,.,.
O=C(C1CCCN1c1nccc(Nc2ccccc2F)n1)N1CCC(Cc2ccccc2)CC1 (centres undefined),/,28µM,40µM,/
COCCN1CCCN(C(=O)c2ccoc2)c2ccccc21,.,?,.,.
COc1cc(OC)cc(C(=O)N2CCC3(CC2)N=C(c2ccccc2)NO3)c1,.,.,.,.
COc1cccc(Nc2cnc3ccc(N4CCOCC4)nn23)c1,.,.,?,.
Cc1ccc(N2Cc3c(NCCc4ccc(F)cc4)ncnc3N(C)CC2=O)cc1,.,?,35µM,.
COc1ccc(C(=O)N2C[C@@H]3C[C@H](C2)c2ccc(NS(=O)(=O)c4ccccc4C#N)c(=O)n2C3)cc1,.,.,.,.
COc1cccc(NC(=O)c2ccc3c(c2)C(O)CCCCCN3C)c1 (centres undefined),35µM,?,?,.
COc1ccc(S(=O)(=O)N2CCC3(CC2)CC(N2CCOCC2)CCO3)cc1 (centres undefined),.,.,.,.
Oc1ccccc1CNC[C@H]1O[C@H](Cc2cc(CN3CCCCC3)on2)CC[C@@H]1O,.,?,.,.
COc1ccc(CN2C[C@@H](CO)[C@H](NC(C)=O)C2)cc1Br,.,.,.,.
Cc1nn(-c2ccccc2)c2c1C(C(C)C)N(C1CCN(C(=O)c3cccc(Cl)c3)CC1)C2=O (centres undefined),/,17.8µM,?,/
COc1ccc([C@H]2C[C@@H](O)[C@@H](O)[C@@H]2NC(=O)c2ccc(C#N)cc2)cc1,.,.,.,.
Cc1ccc(Nc2ccnc(N3CCCN(C(=O)Cc4cccc(Cl)c4)C3)n2)cc1,/,13µM,28µM,/
Cc1cc(C)c(CNC(=O)c2cc(-c3ccccc3C)cc3ncn(C)c23)c(=O)[nH]1,.,112µM,?,.
Cc1nnnn1CC(=O)Nc1nn(Cc2ccccc2)c2cccc(OC(C)C)c12,.,.,.,.
Cc1ccc(-c2cccc(CN3CCCC3C(=O)N3CCCCC3)c2)cc1Cl (centres undefined),/,32µM,32µM,/
Fc1ccc(Cc2nc3nccc(-c4ccc5c(c4)OCCCO5)n3n2)cc1,?,44.7µM,?,.
O=C(NCc1ccc(F)cc1)c1ccc2nc(-c3cccnc3Cl)oc2c1,/,.,?,/
O=C(c1cc2n(n1)CC(c1ccc3c(c1)OCO3)OC2)N1CCCCC1 (centres undefined),.,35.5µM,39.8µM,.
O=C(c1ccc2c(c1)N(C(=O)c1ccccc1)CC2)N1CCN(c2cccc(Cl)c2)CC1,.,31.6µM,?,.
Fc1c(Cl)cccc1Nc1ncncc1-c1nc(-c2ccccc2)no1,.,.,.,.
N#Cc1ccc(CN2CCC(c3nc4ccc(F)cc4c(=O)[nH]3)CC2)cc1,/,.,.,/
C#CCN(C)Cc1nc(C2(O)CCN(C(=O)C3CCCCC3)CC2)cs1,.,.,.,.
COc1ccc(-c2ccc(NC(=O)c3ccccc3C)cc2)nn1,/,40µM,?,/
